This note sets out measurements from PubChem BioAssay (NCATS).

The structures appear in SMILES notation. Inconclusive results are not listed. A number with no mark means an inactive call. The source made the active and inactive calls. Calls follow the shape of the dose curve; as a rule, active = well fitted curve in the direction sought with a large enough effect; inconclusive = small, poorly fitted or top-dose-only effect, or another doubt; inactive = no such curve, though single readings can be large; an effect the other way counts as inactive or inconclusive.

In assay [1] the test system is MCC-13. In words: qHTS assay to identify novel small-molecules to repurpose for Merkel cell carcinoma treatment (AID 1296009). Also: nearly all actives have a fitted effect of over 60% in size. The settings on record: MCC and control cell lines, CellTiter-Glo viability, 72 h; series mostly up to 46 µM. A digest of the protocol: (§1)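 72 hr, 37 degree celsius; NPC 8-pt / MIPE 11-pt dose response; compound pinned in DMSO; CellTiter-Glo, 10 min RT, luminescence; normalized to no-cell and DMSO controls.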

The test system of assay [2] is MCC-26. The assay is described as above. The settings on record: MCC and control cell lines, CellTiter-Glo viability, 72 h; series mostly up to 46 µM. An outline of the steps:
as §1

Assay [3] deals with MKL-1. The assay is described as above. The note with it: MCC and control cell lines, CellTiter-Glo viability, 72 h; series mostly up to 46 µM. A digest of the protocol:
as §1

The subject of assay [4] is MKL-2. The description is as above. The note with it: MCC and control cell lines, CellTiter-Glo viability, 72 h; series mostly up to 46 µM. An outline of the steps:
as §1

In assay [5] the test system is NIH3T3. Described as above. The note with it: MCC and control cell lines, CellTiter-Glo viability, 72 h; at 44.8 µM (top of the series) unless noted. A digest of the protocol:
as §1

Assay [6] relates to UISO. Described as above. The settings on record: MCC and control cell lines, CellTiter-Glo viability, 72 h; series mostly up to 46 µM. An outline of the steps: as §1
For assay [7], the system named is WaGa. Described as above. The settings on record: MCC and control cell lines, CellTiter-Glo viability, 72 h; series mostly up to 46 µM. A digest of the protocol:
as §1

Assay [8] concerns C33A. The experiment in a line: Primary qHTS to identify gynecologic anti-cancer compounds using libraries of approved drugs and bioactive compounds (AID 1345084). Also: nearly all actives have a fitted effect of over 55% in size. The settings on record: Gynecologic cancer cell panel viability, ATPlite luminescence, 48 h; series mostly up to 57.5 µM. A digest of the protocol:
(§2)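 Cytotoxicity screen measuring ATP content by luciferase luminescence. Each compound is applied at five concentrations for 48 h at 37 C with 5% CO2.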

Assay [9] relates to CAOV3. Described as above. The note with it: Gynecologic cancer cell panel viability, ATPlite luminescence, 48 h; series mostly up to 57.5 µM. An outline of the steps:
as §2

Assay [10] concerns CASKI. The assay is described as above. The settings on record: Gynecologic cancer cell panel viability, ATPlite luminescence, 48 h; series mostly up to 57.5 µM. A digest of the protocol:
as §2

Assay [11] deals with Es-2. The assay is described as above. The settings on record: Gynecologic cancer cell panel viability, ATPlite luminescence, 48 h; series mostly up to 57.5 µM. A digest of the protocol: as §2
Assay [12] concerns HeLa. The description is as above. The settings on record: Gynecologic cancer cell panel viability, ATPlite luminescence, 48 h; series mostly up to 57.5 µM. A digest of the protocol: as §2
For assay [13], the system named is Hek293T. The description is as above. The note with it: Gynecologic cancer cell panel viability, ATPlite luminescence, 48 h, control line for the selectivity index; series mostly up to 57.5 µM. An outline of the steps:
as §2

Assay [14] relates to JEG-3. Described as above. The settings on record: Gynecologic cancer cell panel viability, ATPlite luminescence, 48 h; series mostly up to 57.5 µM. An outline of the steps: as §2
In assay [15] the test system is OV90. The assay is described as above. The note with it: Gynecologic cancer cell panel viability, ATPlite luminescence, 48 h; series mostly up to 57.5 µM. An outline of the steps:
as §2

The test system of assay [16] is PA-1. Described as above. The note with it: Gynecologic cancer cell panel viability, ATPlite luminescence, 48 h; series mostly up to 57.5 µM. An outline of the steps: as §2
The test system of assay [17] is SKOV3. The assay is described as above. The note with it: Gynecologic cancer cell panel viability, ATPlite luminescence, 48 h; series mostly up to 57.5 µM. A digest of the protocol: as §2
Assay [18] relates to Tov-21-G. The assay is described as above. The settings on record: Gynecologic cancer cell panel viability, ATPlite luminescence, 48 h; series mostly up to 57.5 µM. A digest of the protocol: as §2
In assay [19] the test system is Tov112D. The description is as above. The settings on record: Gynecologic cancer cell panel viability, ATPlite luminescence, 48 h; series mostly up to 57.5 µM. A digest of the protocol: as §2
A short description of assay [20]: Drug repurposing screens with cells derived from glioblastoma tumor samples (AID 1345199). Also: nearly all actives have a fitted effect of over 40% in size. Also: potency is read from the fitted curve at half-maximal effect. The note with it: GBM patient neurospheres viability, ATP luminescence, 48 h. A digest of the protocol:
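Four patient lines of CD133+ GBM neurospheres were screened at several concentrations; hits were retested in those lines plus three slower-growing GBM lines, using 48-hour treatment and ATP-based viability.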

Setting [21] is: at 45.9 µM (top of the series), tumour line B.
[22] abbreviates: at 45.9 µM (top of the series), tumour line D.
% is scaled to controls: 0 for no effect and ±100 for the full control effect.

Consider `C[N+]1(CCF)[C@@H]2CC[C@H]1CC(OC(=O)C(O)(c1ccccc1)c1ccccc1)C2` (some centres undefined), for which the outcome in assay [1], in [5], in assay [9], in assay [10], in [13] and in assay [14] was inactive. Besides, the result in assay [17] was inactive. Further, the Potency entry in assay [2], in assay [3], in [4], in assay [6], in assay [7] and in assay [8] was “inactive” throughout. Moreover, the Potency result in [11], in assay [12], in assay [15], in [16], in [18] and in [19] was “inactive” throughout. Further, the activity, negative = cell killing in assay [20] (setting [21]) was -12.6%; in assay [20] (setting [22]), -18.1%. Also, in assay [20] (tumour line A), the Potency was 11.2 µM (active).

Turning to `Clc1cccc(SC2CCNCC2)n1`, the outcome in [1], in assay [9], in [10], in assay [13], in assay [14] and in [17] was inactive. Besides, the Potency result in [2], in assay [3], in [4], in assay [6], in assay [7] and in assay [8] was “inactive” throughout. In addition, the Potency result in [11], in assay [12], in assay [15], in [16], in assay [18] and in assay [19] was “inactive” throughout.

As for `C=C(C)[C@H]1CN[C@H](C(=O)O)[C@H]1CC(=O)O`, the compound was classed as inactive in assay [1], in assay [5], in assay [9], in assay [10], in [13] and in assay [14]. The call in [17] was inactive. Further, the Potency entry in assay [2], in assay [3], in assay [4], in [6], in assay [7] and in assay [8] was “inactive” in each case. Also, the Potency result in assay [11], in assay [12], in [15], in assay [16], in assay [18] and in assay [19] was “inactive” throughout. Moreover, the activity, negative = cell killing was -14.8% in assay [20] (setting [21]) and -15.4% in [20] (setting [22]).

Turning to `c1ccc2c(c1)sc1ccccc12`, the call in [1], in assay [5], in [9], in assay [10], in assay [13] and in assay [14] was inactive. Moreover, the compound was classed as inactive in assay [17]. The Potency result in [2], in assay [3], in assay [4], in assay [6], in [7] and in assay [8] was “inactive” in each case. Also, the Potency result in assay [11], in assay [12], in [15], in [16], in assay [18] and in assay [19] was “inactive” in each case. Also, the activity, negative = cell killing is -12.7% in [20] (setting [21]); -8% in assay [20] (setting [22]); -9.49% in assay [20] (at 46 µM (top of the series), tumour line A).

Turning to `O=c1oc2ccccc2c(O)c1Cc1c(O)c2ccccc2oc1=O`, the compound was called inactive in assay [1], in [5], in assay [9], in assay [10], in assay [13] and in assay [14]. Further, in assay [17], the outcome was inactive. Besides, the Potency entry in assay [2], in [3], in assay [4], in assay [6], in [7] and in [8] was “inactive” in each case. In addition, the Potency result in assay [11], in assay [12], in assay [15], in assay [16], in assay [18] and in assay [19] was “inactive” in each case. For the same compound, the activity, negative = cell killing in assay [20] (at 21.2 µM (top of the series), tumour line B) is -21.7%; in assay [20] (at 21.2 µM (top of the series), tumour line D) it was -20.9%; in [20] (at 21.3 µM (top of the series), tumour line A) it was -20.4%.

Turning to `COc1cc(OC)c(OC)cc1C=O`, the outcome in assay [1], in [9], in assay [10], in assay [13], in assay [14] and in [17] was inactive. Besides, the Potency entry in assay [2], in [3], in assay [4], in assay [6], in [7] and in assay [8] was “inactive” in each case. The Potency entry in [11], in [12], in assay [15], in [16], in assay [18] and in assay [19] was “inactive” each time. Also, in [20] (at 91.6 µM (top of the series), tumour line B), the activity, negative = cell killing is -6.05%.
